Data published in publication PMC4336329 (PLoS ONE, 2015).
About 14,000 (4.5%) of roughly 310,000 compounds showed an effect of 50% or more. Effects have a minus sign here. The entries come from a sample that favours strong results as a whole.

What follows are compounds tested against human ether-à-go-go-related gene (hERG) potassium channel (human, UniProt Q12809) (assay: primary screen, population patch clamp on CHO cells stably expressing hERG; higher = less effect of the substance).
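Note: peak tail current of the secondary pulse compared with the same well before compound.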

human ether-à-go-go-related gene (hERG) potassium channel, sequence (Q12809 whole entry, looked up): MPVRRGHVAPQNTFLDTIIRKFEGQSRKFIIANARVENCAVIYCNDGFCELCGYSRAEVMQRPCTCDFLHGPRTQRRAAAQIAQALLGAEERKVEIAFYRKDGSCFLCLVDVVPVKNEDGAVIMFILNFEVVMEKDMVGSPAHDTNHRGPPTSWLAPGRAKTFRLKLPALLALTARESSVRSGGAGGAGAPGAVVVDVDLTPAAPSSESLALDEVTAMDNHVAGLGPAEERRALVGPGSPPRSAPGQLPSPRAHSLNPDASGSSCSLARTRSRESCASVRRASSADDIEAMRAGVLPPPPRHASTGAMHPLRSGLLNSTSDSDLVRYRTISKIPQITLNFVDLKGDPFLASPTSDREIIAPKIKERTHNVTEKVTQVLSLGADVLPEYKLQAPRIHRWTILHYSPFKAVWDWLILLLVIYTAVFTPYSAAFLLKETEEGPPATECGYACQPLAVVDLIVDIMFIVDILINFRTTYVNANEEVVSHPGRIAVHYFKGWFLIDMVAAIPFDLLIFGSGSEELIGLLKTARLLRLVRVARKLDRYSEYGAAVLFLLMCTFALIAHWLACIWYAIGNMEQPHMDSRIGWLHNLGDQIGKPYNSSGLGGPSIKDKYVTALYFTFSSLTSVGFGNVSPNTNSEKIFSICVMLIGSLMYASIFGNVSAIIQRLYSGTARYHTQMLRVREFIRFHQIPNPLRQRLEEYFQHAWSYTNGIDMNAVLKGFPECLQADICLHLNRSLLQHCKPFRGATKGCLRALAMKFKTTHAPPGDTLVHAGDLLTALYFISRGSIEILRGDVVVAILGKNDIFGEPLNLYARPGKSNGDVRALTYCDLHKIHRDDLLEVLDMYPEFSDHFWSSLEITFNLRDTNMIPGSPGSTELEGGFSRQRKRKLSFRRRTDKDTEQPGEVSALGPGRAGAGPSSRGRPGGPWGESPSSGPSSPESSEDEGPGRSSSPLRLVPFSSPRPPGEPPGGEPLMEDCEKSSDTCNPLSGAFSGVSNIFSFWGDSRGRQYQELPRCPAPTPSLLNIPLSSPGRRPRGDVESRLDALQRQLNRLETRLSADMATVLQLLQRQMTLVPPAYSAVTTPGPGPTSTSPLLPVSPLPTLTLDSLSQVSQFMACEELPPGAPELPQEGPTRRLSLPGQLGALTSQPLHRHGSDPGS

SMILES | hERG current change (%, negative = inhibition) at 10uM [%]
COc1ccccc1N1CCN(Cc2nnnn2CCc2ccccc2)CC1.Cl | 8.3
O=C(Nc1ccccc1)OC(CN1CCCCC1)C(F)(F)F (centres unmarked) | 6.17
COc1ccc(C(=O)Nc2ccc3c(c2)nc(CN2CCN(C(C)=O)CC2)n3C)cc1 | -0.777
COc1ccc(NC(=O)N(CCc2ccccc2)Cc2cc3c(C)cc(C)cc3[nH]c2=O)cc1 | 14
COc1ccccc1NC(=O)CN1CCC(n2nnc3cc(F)ccc32)CC1 | -55.4
CCOCCCNC(=S)Nc1ccc2nc(N3CCN(CC)CC3)cc(C)c2c1 | 4.36
Cl.O=C(/C=C/c1ccccc1)Nc1ccc(N2CCCCC2)cc1 | 5.7
O=C(CN1C(=O)NC2(CCc3ccccc32)C1=O)Nc1cc(C(F)(F)F)ccc1N1CCOCC1 (centres unmarked) | -5.15
Cc1ccc(C2(O)CN(c3ccccc3)C3=[N+]2CCS3)cc1.[Br-] (centres unmarked) | -32.6
CCCOC(=O)CC1C(=O)NCCN1Cc1ccc(F)cc1 (centres unmarked) | 3.35
CCOC(=O)Cc1cc(C)[nH]c1C(=O)OCC | -5.81
O=C(CSc1nnc(CNC(=O)c2ccco2)o1)Nc1ccccc1 | 17.2
O=C(OCC(=O)N(Cc1ccccc1)Cc1ccccc1)c1ccccc1O | 5.67
CSc1nsc(SCC(=O)Nc2ccc(OC(C)=O)cc2)n1 | 4.1
COc1nc(OC)nc(N2CCC(C(=O)NCc3ccc(F)cc3)CC2)n1 | -44.9
COC(=O)C(CSCc1ccccc1)NC(=O)CSc1nc(C)cc(=O)[nH]1 (centres unmarked) | 18.4
O=C(C1CCCN1S(=O)(=O)c1cccc2nsnc12)N1CCN(c2ccc(F)cc2)CC1 (centres unmarked) | -69.3
Fc1ccccc1NC(=S)NN(Cc1ccccc1)c1ccccc1 | -13.9
CS(=O)(=O)N(CC(O)CON=C1c2ccccc2-c2ccccc21)c1ccc(F)cc1 (centres unmarked) | 8.83
O=C(c1cc2nc(-c3ccc(F)cc3)cc(C(F)(F)F)n2n1)N1CCCCC1c1cccnc1 (centres unmarked) | -80.2
COc1cccc(OCCOc2ccc(/C=C3/SC(=S)NC3=O)cc2)c1 | 23

SMILES | hERG current change (%, negative = inhibition) at 10uM [%]
COc1ccc(CCn2c(N3CCOCC3)nc3c2c(=O)[nH]c(=O)n3C)cc1 | -15.5
Cc1ccccc1NC(=S)/C(=C(\[O-])c1ccc(C)c([N+](=O)[O-])c1)[n+]1ccccc1 | -1.7
CC(=O)N1CCc2cc(Br)cc(S(=O)(=O)NCc3ccccn3)c21 | 7.02
Cc1ccc(-n2c(C)nnc2SCC(=O)N(C)C2CCS(=O)(=O)C2)cc1 (centres unmarked) | 12.9
COc1ccccc1CC(=O)Nc1ccc(S(=O)(=O)N2CC(C)CC(C)C2)cc1 (centres unmarked) | -7.25
Cc1cc(C)n(-c2nc3ccccc3n3c(C)nnc23)n1 | 6.03
COc1cccc(C(=O)N2CCC(CCC(=O)Nc3cccc(C)c3)CC2)c1 | -28.6
COc1ccc(NC(=O)COC(=O)C2CC2)c(OC)c1 | -0.146
O=C(Nc1ccc(OC(F)F)cc1)c1cc(S(=O)(=O)N2CCCCC2)ccc1N1CCOCC1 | -65.8
CCOC(=O)C(CCCCCOc1ccc([N+](=O)[O-])cc1)C(=O)OCC | -50.4
CCOc1ccc(N(CC(=O)N2CCN(Cc3ccccc3)CC2)S(C)(=O)=O)cc1 | -12.2
O=C(NCc1ccon1)C1CCC(=O)N(CCc2ccc(Cl)cc2)C1 (centres unmarked) | -37.2
Cc1[nH]c2ccccc2c1C(=O)C(=O)NC1CC(=O)N(c2ccc(F)cc2)C1 (centres unmarked) | -51.9
COc1ccc(S(=O)(=O)N2CCOCC2)cc1NC(=O)CSc1nnc(C2CC2)n1C1CC1 | 2.57
CCN1CCN(S(=O)(=O)c2ccc(Cl)c(C(=O)N(C)Cc3cccc(OC)c3)c2)CC1 | -11.2
COc1ccc(OCCCCn2c(CO)nc3ccccc32)cc1 | -24.5
O=C(CSc1nccc(=O)[nH]1)N1N=C2/C(=C/c3ccco3)CCCC2C1c1ccco1 (centres unmarked) | 17.4
C(#Cc1ccccc1)C[N+]1(CC#Cc2ccccc2)CCCCC1.[Br-] | -55.8
CCc1ccc(CN2CCN(Cc3ccc(SC)cc3)CC2)cc1.O=C(O)C(=O)O | -67.9
C(#CCN1CCOCC1)COCC#Cc1ccccc1.Cl | -2.16
COc1ccccc1NC(=S)N1CC(C)OC(C)C1 (centres unmarked) | 19.5

SMILES | hERG current change (%, negative = inhibition) at 10uM [%]
CCCCCCCNC(=O)CC(NS(=O)(=O)c1ccc(NC(C)=O)cc1)C(C)C (centres unmarked) | 3.19
CCN(CC(=O)N1CCCC1)S(=O)(=O)c1ccc(Br)cc1 | 13.5
Cl.O=C1CC2(CCCC2)CC(=O)N1CCCCN1CCN(c2ncccn2)CC1 | -35.9
O=C(Cc1c(F)cccc1Cl)NCCc1c[nH]c2ccccc12 | 8.99
COc1ccc(-c2ncc(CN3CCC(CO)(Cc4cccc(OC)c4)CC3)cn2)cc1 | -4.79
COc1cccc(CN2CCN(Cc3cccc4nonc34)CC2CCO)c1 (centres unmarked) | -66.3
COC(=O)c1c(S(C)(=O)=O)nc(-c2ccccc2)[nH]c1=O | -2.13
Cc1cc(C)n(-c2nc(SCC(=O)O)c3c4c(sc3n2)CCCC4)n1 | 6.68
CC(=O)c1c(N2CCN(c3ccccn3)CC2)nc(=S)n(-c2ccccc2)c1C | -32.3
CCCCn1nc(C(=O)NC2=NCCS2)c2ccccc2c1=O | -16.3
CCS(=O)(=O)N1CCN(Cc2ccc([N+](=O)[O-])cc2)CC1.O=C(O)C(=O)O | -44.4
Cc1cc2ncn(/N=C/c3ccc([N+](=O)[O-])o3)c2cc1C | -0.858
CC1CCN(C(=O)CN(c2ccccc2)S(=O)(=O)N(C)C)CC1 | 14.2
COc1ccc(NC(=O)c2cc(-c3cc(C)cc(C)c3O)n[nH]2)cc1Cl | -4.52
COc1ccc(NC(=O)CN2CCN(S(=O)(=O)c3ccc(Cl)cc3)CC2)cc1 | -79.7
O=C(NC1CCCCC1)N1CCN(c2ccc([N+](=O)[O-])cc2)CC1 | -92.4
O=C1COc2ccc(C(=O)COC(=O)CNC(=O)c3ccccc3)cc2N1 | -4.81
COc1cccc(CC2(CO)CCN(CC3=CC[C@H]4C[C@@H]3C4(C)C)CC2)c1 | -44.2
COc1ccc(N2CCN(C3CCCN(Cc4ccc(F)cc4)C3)CC2)cc1 (centres unmarked) | -32.8
CCc1nc(C#N)c(N2CCOCC2)o1 | 2.54
CC1CC2c3cccc(C(=O)O)c3C(=O)N2c2ccc(Cl)cc21 (centres unmarked) | 5.97

SMILES | hERG current change (%, negative = inhibition) at 10uM [%]
OCC1(CCc2ccccc2)CCN(Cc2cnc(N3CCCC3)s2)CC1 | -70.3
Cc1cc(C)cc(NC(=S)NC2CC3CCC(C2)N3Cc2ccco2)c1 (centres unmarked) | -71.5
CCOc1ccc(NC(=S)NC(=O)Cc2ccccc2)cc1 | 25.5
CCOc1ccccc1NC(=O)CSc1nnc2ccc(-c3ccccn3)nn12 | 2.41
COc1ccc(NC(=O)CN(C)C(=O)Cc2ccc(S(=O)(=O)N3CCOCC3)s2)cc1 | 8.92
S=c1[nH]ncn1/N=C/c1ccc(N2CCOCC2)cc1 | 14.9
N#CCc1c(C#N)c(N)nc(N2CCN(C=O)CC2)c1C#N | -10.8
COc1ccc(N2CC(C(=O)Nc3c4c(nn3-c3ccc(OC)cc3)CS(=O)(=O)C4)CC2=O)cc1 (centres unmarked) | 21.4
Cc1ccc(-c2noc(CN3CCCCC3)n2)cc1 | 34.6
O=C(/C=C/c1ccccc1[N+](=O)[O-])N1CCCCC1 | -2.55
O=C(NCCc1ccccc1)C(=O)Nc1ccc([N+](=O)[O-])cc1 | -2.37
CC(C#N)Sc1ncnc2sc3c(c12)CCC3 (centres unmarked) | 0.835
O=C(CCCN1CCC(NC(=O)c2ccccc2)CC1)c1ccc(Cl)cc1 | -77.8
COc1ccc(C2=Nn3c(nnc3-c3ccco3)SC2)cc1OC | -54.1
COc1cnc(-c2ccccn2)nc1N(C)C | -1.39
Cn1c(SCC(=O)NC2CC2)nnc1C(F)(F)F | -1.32
CCCc1nn(C)c2c1C(c1ccncc1)C(C#N)=C(N)O2 (centres unmarked) | 15.4
CCCCCOC(=O)Cn1c(=O)oc2ccc(C)cc21 | -10.6
CCOc1ccccc1C(=O)NCC(=O)NC(C)c1ccc(-n2ccnc2)cc1 (centres unmarked) | -70.9
Cc1cc(F)ccc1S(=O)(=O)N1CCCOC1CNC(=O)C(=O)NCc1ccc2c(c1)OCO2 (centres unmarked) | -26.9
